Assay outcomes (PubChem)
An excerpt weighted towards active compounds, which were near 4% of everything screened.
FBA Mtb inh – inhibitors of M. tuberculosis fructose-bisphosphate aldolase | P9WQA3 | purified M. tuberculosis FBA, fluorescence read-out | inhibition, % at 1 µM | 2.3% of 360,000 active | AID 588726; in the data active means inhibition above about 27%;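 further: 0% = vehicle and 100% = reference inhibitor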
RecA intein inh – Mtb RecA intein splicing inhibition; cell-free RecA intein splicing, fluorescence; inhibition, % (no concentration beside the values); P9WHJ3; 0.75% of 290,000 active; in the data active means inhibition above about 30%;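 further: 0% = vehicle wells and 100% = reference inhibitor control wells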
UGM FP inh – Mtb UDP-galactopyranose mutase inhibition; P9WIQ1; purified UGM, fluorescence polarization probe displacement; inhibition, % at 10 µM; 0.06% of 320,000 active; AID 504406; in the data active means inhibition above about 10%, passing the limit was not always enough
Mtb betalactam – beta-lactam sensitization of Mtb H37Rv; M. tuberculosis H37Rv growth with meropenem, percent inhibition; inhibition, % at 25 µM; 0.27% of 330,000 active; call rule not given here;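 further: growth measured after seven days incubation then overnight dye step; 0% = bacteria only wells and 100% = bacteria with antibiotic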
Rv3671c inh – Rv3671c (M. tuberculosis) protease inhibition. P9WHR9. inhibition, % at 5.96 µM. 0.048% of 320,000 active. AID 2606; in the data active means inhibition above about 38%;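 further: extracellular domain of Rv3671c used as enzyme; 0% = enzyme with DMSO and 100% = no enzyme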
Target sequence (P9WHR9 whole entry, looked up, the tested form may be a part): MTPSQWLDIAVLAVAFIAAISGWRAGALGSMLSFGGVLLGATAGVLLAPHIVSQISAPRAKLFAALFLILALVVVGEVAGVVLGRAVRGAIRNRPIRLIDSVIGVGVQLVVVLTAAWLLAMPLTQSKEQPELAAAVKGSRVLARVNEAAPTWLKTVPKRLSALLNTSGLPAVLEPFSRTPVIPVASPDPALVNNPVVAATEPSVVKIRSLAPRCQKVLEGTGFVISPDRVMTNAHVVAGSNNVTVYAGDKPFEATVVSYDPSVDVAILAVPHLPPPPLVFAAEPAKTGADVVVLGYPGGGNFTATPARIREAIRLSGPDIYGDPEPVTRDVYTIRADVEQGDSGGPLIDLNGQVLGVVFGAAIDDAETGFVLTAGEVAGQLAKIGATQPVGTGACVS
GDH-TPI counter – counter-screen for M. tuberculosis FBA inhibitors: GDH-TPI coupled enzymes; GDH-TPI coupled enzyme counterscreen, NADH absorbance; inhibition, % at 4.8 µM; 1.2% of 360,000 active; in the data active means inhibition above about 30%;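 further: 0% = DMSO wells and 100% = wells lacking the enzyme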
* marks the source's active call; other numbers are inactive results; nt = no result given; + = active, no number.

SMILES	FBA Mtb inh	RecA intein inh	UGM FP inh	Mtb betalactam	Rv3671c inh	GDH-TPI counter
O=C(CCS(=O)(=O)c1ccccc1)Nc1ccc(-c2nc3ccccc3s2)cc1	30.5*	3.3	-1.1	-1.9	-22.9	7.3
O=c1[nH][nH]c2cc(=O)n(-c3ccc(Cl)cc3)nc12	-6.1	-0.3	0.3	-0.2	20.1	10.1
O=C(NCCC1=CCCCC1)c1ccc(=O)oc1	-1.9	-0.5	0.7	9.1	4.3	52.4*
c1cn2c(Nc3ccc4c(c3)OCCO4)c(-c3ccc(N4CCOCC4)cc3)nc2cn1	1.5	0.1	-2.0	-8.8	0.9	40.0*
Cc1c(Cc2ccccc2)c(=O)oc2cc(O)ccc12	+	-18.5	1.2	-3.9	-10.0	27.2
COCCCn1c(C)nnc1-c1cnn(-c2ccccc2)c1N	2.1	-0.3	-0.1	-1.1	0.9	0.6
COCc1cc(=O)n2[nH]c(C)c(-c3ccc(Cl)cc3)c2n1	135.3*	nt	nt	nt	nt	7.6
Cc1cc(NCCCCO)n2c(nc3ccccc32)c1C#N	+	-55.4	-0.4	9.9	-1.1	10.4
Cc1c(OCC(=O)NCCN2CCOCC2)ccc2c1oc(=O)c1ccccc12	124.0*	-0.4	0.9	0.9	-2.9	13.9
CC1(C)S/C(=N/N=C/c2ccco2)NC1=O	-0.9	-0.1	-0.8	11.1	9.1	54.8*
CCn1c2ccccc2c2cc(/C(C)=N/O)ccc21	4.0	7.1	-1.5	5.2	-3.0	2.0
CC(OC(=O)c1nccnc1N)C(=O)Nc1ccc(S(=O)(=O)N2CCCC2)cc1 (stereo not drawn)	142.2*	-1.9	nt	-9.1	-1.0	7.8
C/C(=N\NC(=O)c1ccc(NS(=O)(=O)c2cccs2)cc1)c1ccc(O)cc1O	1.0	7.7	0.1	-7.9	30.4	67.5*
CC(=O)Nc1ccc2ccccc2c1	-1.0	-2.4	3.5	76.7	-5.1	8.8
COc1ccccc1N1CCN(CCS(=O)(=O)c2cc(Cl)ccc2Cl)CC1	-1.4	nt	nt	nt	nt	2.2
O=C(O)COc1cccc(/C=C2/SC(=S)N(Cc3ccccc3)C2=O)c1	2.0	44.5*	-0.2	2.8	-29.1	14.0
C[C@H]1CN([C@@H](C)CO)C(=O)c2cc(Br)cnc2O[C@H]1CN(C)Cc1ccccc1C(=O)O	-1.6	nt	nt	nt	nt	-4.3
O=C(Nc1nccs1)c1sc2cc(Cl)ccc2c1Cl	-4.3	-6.2	3.0	80.0	-11.0	33.5*
COc1cc2ccc(=O)oc2c(O[C@@H]2O[C@H](CO)[C@@H](O)[C@H](O)[C@H]2O)c1O	185.1*	-2.4	-0.1	1.6	1.7	1.3
Cc1ccc(CN(C(=O)c2ccc(Cl)c([N+](=O)[O-])c2)C2CCS(=O)(=O)C2)o1 (stereo not drawn)	-5.1	-1.6	-1.1	8.4	3.9	6.0
CCCNC(=O)/C(C#N)=C1\N=C(NC(=O)c2ccco2)c2ccccc21	-4.5	3.6	0.0	9.0	-4.6	35.4*
O=C(O)CC1S/C(=N/N=C/c2ccc(-c3ccc(Cl)cc3[N+](=O)[O-])o2)NC1=O (stereo not drawn)	-3.4	70.1*	5.2	4.6	-23.3	32.5*
NS(=O)(=O)c1ccc(N/N=C/c2ccc[nH]2)c([N+](=O)[O-])c1	-7.7	-2.1	1.5	3.6	-2.1	72.7*
O=C(COc1ccc(S(=O)(=O)N2CCOCC2)cc1)NC1CCCCC1	0.5	nt	3.5	-1.8	-1.1	3.5
CC1CCCCN1N=Nc1nc2c([nH]1)c(=O)n(C)c(=O)n2C (stereo not drawn)	-1.1	nt	nt	nt	nt	39.5*
SMILES	FBA Mtb inh	RecA intein inh	UGM FP inh	Mtb betalactam	Rv3671c inh	GDH-TPI counter
c1ccc(NCc2cccnc2)cc1	2.9	nt	0.6	-12.1	6.5	-7.4
Cc1ccc2nc(-c3ccc(N)cc3)sc2c1	+	1.0	-2.7	1.9	3.4	25.0
CO/N=C1\CCn2c1c(C)c1ccccc12	3.1	6.8	-2.6	-8.8	5.8	31.4*
COc1ccc(NC(=O)c2cc(-c3cc(F)ccc3OCC3CCCO3)n[nH]2)c(C)c1 (stereo not drawn)	0.1	nt	nt	nt	nt	6.2
CC(=O)c1ccc(N2CCN(c3ccc(S(=O)(=O)NCCN(C)C)cc3[N+](=O)[O-])CC2)cc1	-5.3	4.4	2.4	-2.4	3.2	14.7
O=C(c1cc(=O)[nH]c2ccccc12)N1CCN(c2ccccc2)CC1	-2.9	-0.9	-2.3	-6.1	4.9	9.1
Cc1cc(=O)[nH]c(NN=Cc2cc(Br)ccc2O)n1	6.4	nt	nt	nt	nt	28.0
